# DAX1 inh-1: DAX1 (NR0B1) inhibitors, primary screen, cell-based, HEK293, Gal4-DAX1, luciferase luminescence; Nuclear receptor subfamily 0 group B member 1 (Homo sapiens), P51843; HEK293 Gal4-DAX1 luciferase reporter; inhibition, % at 6.75 µM; 340,000 compounds, 0.99% hits; AID 504766, 2011;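 active means inhibition above the mean over all tested compounds plus 3 SD, cut at about 4.2% in these data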;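 further: inhibition shows as a rise in luminescence from relieved DAX1 repression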
# Target sequence (P51843 207-470 limits assumed): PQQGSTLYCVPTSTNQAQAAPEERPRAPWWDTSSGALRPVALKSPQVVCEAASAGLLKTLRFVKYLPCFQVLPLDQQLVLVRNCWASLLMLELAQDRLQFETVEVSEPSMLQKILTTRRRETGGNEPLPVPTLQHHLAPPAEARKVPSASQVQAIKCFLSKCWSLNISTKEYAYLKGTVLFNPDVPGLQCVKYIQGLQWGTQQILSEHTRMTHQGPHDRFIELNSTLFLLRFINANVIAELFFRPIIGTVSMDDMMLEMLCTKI
# hcDAF-12 act: H. contortus DAF-12 nuclear receptor activators, primary screen, cell-based, luminescence, HEK293, lit1-tk-luc reporter; HEK293 hcDAF-12 lit1-tk-luc reporter; 0% DMSO, 100% Δ7-dafachronic acid; activation, % at 6.8 µM; 370,000 compounds, 1.4% hits; AID 652067, 2013;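 active means activation above the mean of all tested compounds plus 3 SD, cut at about 5.5% in these data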
# DAX1 inh-2: DAX1 (NR0B1) inhibitors on StAR promoter, primary screen, cell-based, luminescence, SF-1 (NR5A1), full-length DAX-1; HEK293T StAR-luciferase reporter, SF-1/DAX-1 repression relief; inhibition, % at 6.8 µM; 370,000 compounds, 1.1% hits;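 active means inhibition above the mean over all tested compounds plus 3 SD, cut at about 3.6% in these data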;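 further: higher inhibition means more luminescence from relief of DAX-1 repression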
# SMARCA2 act: SMARCA2 (BRM) function activators, primary screen, cell-based, luminescence, high throughput; AID 652017, 2013; 370,000 compounds, 1% hits; MG213 cells, MMTV-luciferase reporter, dexamethasone, overnight; activation, % at 9.1 µM; in the data active means activation above about 7.8%
# ssDAF-12 act: S. stercoralis DAF-12 nuclear receptor activators, primary screen, cell-based, luminescence, HEK293, GRIP1 co-expression, lit1-tk-luc. Nuclear hormone receptor DAF-12 (Strongyloides stercoralis). HEK293 ssDAF-12/GRIP1 lit1-tk-luc reporter; % of 3 µM dafachronic acid response. activation, % at 6.8 µM. 370,000 compounds, 1% hits. AID 652126, 2013;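 active means activation above the mean over all tested compounds plus 3 SD, cut at about 0.9% in these data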
# hgDAF12 agonist: H. glycines DAF-12 receptor agonists, primary screen, cell-based, luminescence, HEK293, GAL4 fusion, UAS-luciferase; HEK293 GAL4-hgDAF12 UAS-luciferase reporter, agonist luminescence; normalized to butyrate control; activation, % at 6.8 µM; 370,000 compounds, 1.8% hits;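 active means activation above a cutoff set at the mean of all screened compounds plus 3 SD, cut at about 10% in these data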
# Numbers stand for hits; i = inactive; nt = no result given. Hits are enriched below; roughly 4.8% of the tested compounds scored in any of these assays.
SMILES,DAX1 inh-1,hcDAF-12 act,DAX1 inh-2,SMARCA2 act,ssDAF-12 act,hgDAF12 agonist
Cc1occc1C(=O)N/N=C/c1ccccn1,i,i,i,i,i,11
CCCCn1c(CN2CCOCC2)nc2c1c(=O)n(C)c(=O)n2C,i,i,i,i,i,11
O=C(NCCc1ccccc1)c1ccccc1SCC(=O)N1CCCC1,i,6.4,i,i,1.2,i
Cc1ccnc(NC(=O)c2sc3cc(Cl)ccc3c2Cl)c1,i,i,i,i,i,i
C=CCN1[C@@H](C)COc2cc(F)ccc2S1(=O)=O,nt,i,i,i,i,i
O=C(Nc1cccc(Cl)c1)OC1CCCCc2cccnc21 (stereo unspecified),i,i,i,i,i,i
CN(C)CCCN1CC(=O)N2CCc3ccc(Br)cc3C2CC1=O (stereo unspecified),nt,i,i,i,i,i
CCOC(=O)c1ccc2nc(NC(=O)c3cccs3)sc2c1,4.8,i,i,i,i,12
COc1ccccc1N(CC(N)=O)S(=O)(=O)c1ccc(C)cc1,i,i,i,i,1.1,i
Cc1ccc(CNC(=O)CSc2ncc(C(=O)Nc3ccccc3)c(=O)n2C)cc1,i,i,i,i,1.6,i
O=C(N/N=C/c1ccc(Br)s1)c1cccs1,nt,i,i,i,i,i
COc1ccc(CN2C(=O)[C@@](O)(c3cccn3C)c3cc(Br)ccc32)cc1,nt,i,i,i,i,i
O=C(/C=C/c1ccc2c(c1)OCO2)Nc1nc2ccc(F)cc2s1,4.8,i,i,i,i,i
COC(=O)[C@H](CC(C)C)N1Cc2nnn(Cc3ccccc3)c2-c2cc(F)ccc2S1(=O)=O,nt,i,i,i,i,i
Clc1ccccc1CSc1cc2c(nn1)-c1ccccc1CC2,i,i,i,i,i,11.1
O=C(CN(C(=O)OCC1c2ccccc2-c2ccccc21)[C@@H](Cc1ccccc1)C(=O)O)OCc1ccc(C(=O)NCc2ccccc2)cc1,nt,i,i,i,i,i
c1ccc(-c2nc3ccccc3c3nc4ccccc4n23)cc1,i,i,i,i,i,i
COc1ccc(-c2nc3ccccc3nc2-c2ccc(OC)cc2)cc1,i,i,i,i,i,i
Cc1nc2nc(-c3ccccc3)nn2c(C)c1Cl,i,5.6,i,i,0.9,i
COC(=O)c1cc(=O)n(Cc2cccs2)c(=Nc2ccccc2)s1,4.3,i,i,i,i,i
COc1ccc(C(=O)NCCN2C(=O)C3C4C=CC(C4)C3C2=O)cc1OC (stereo unspecified),nt,i,i,i,i,i
COCc1cn(-c2ccc3c(c2)[C@@]2(CC(=O)N(C)C2c2ccccc2)C(=O)N3CC(C)C)nn1 (stereo partly specified),nt,i,i,i,i,i
Cc1cccc(CNC(=O)c2ccc3nc(Cc4ccccc4F)oc3c2)n1,i,i,3.7,i,i,11
O=C(Nc1nc(-c2cccs2)cs1)c1ccc([N+](=O)[O-])o1,i,i,i,i,2.0,i
COc1cccc(/C=C/C(=O)OCC(=O)Nc2ccc3c(c2)OCO3)c1,6.4,i,i,i,i,i
SMILES,DAX1 inh-1,hcDAF-12 act,DAX1 inh-2,SMARCA2 act,ssDAF-12 act,hgDAF12 agonist
COCc1cc(=O)n2[nH]c(-c3cccc(Br)c3)cc2n1,i,i,i,i,i,i
O=C(Nc1nnc(-c2ccc(Cl)cc2)o1)C1CCCCC1,i,i,i,i,i,i
COc1cccc(NC(=O)/C=C/c2ccco2)c1,i,i,4.0,i,i,11
Cn1cncc1C(=O)c1ccccc1,i,i,i,i,1.1,i
Nn1c(SCC(=O)N2CCOCC2)nnc1-c1cc(-c2ccc(F)cc2)n[nH]1,nt,i,i,i,i,i
C[C@H]1[C@@H](NC(=O)c2ccc(C(C)(C)C)cc2)CC[C@@]23CCCN2C(=O)CCC[C@@H]13,nt,i,nt,nt,i,i
CSCCC(NC(=O)c1cc(S(=O)(=O)N2CCOCC2)ccc1C)c1nc2ccccc2[nH]1 (stereo unspecified),i,i,i,i,i,i
COc1ccc(NC(=O)c2ccc3c(c2)n(C)c(=O)n3C)cc1,6.4,i,i,i,i,i
C=CCn1c(=O)c2ccccc2n2c(SCc3nc4ccccc4s3)nnc12,i,i,i,i,1.2,i
COC(=O)c1cc2c(c3c4ccccc4n(S(=O)(=O)c4ccc(C)cc4)c13)C(=O)N(C)C2,nt,i,i,7.9,i,i
C[C@H]1[C@@H](N(C)Cc2cccs2)CC[C@@]23CCCN2C(=O)CCC[C@@H]13,nt,i,nt,nt,i,i
O=C(Nc1ccc2ncccc2c1)c1cc(-c2ccc(Cl)cc2)nc2ccccc12,nt,i,i,i,i,i
COCCNC(=S)N1CCN(c2nc(-c3cccc(OC)c3)cs2)CC1,4.3,i,i,i,i,i
O=S(=O)(CC1NCc2cc(F)ccc21)NCc1ccc(F)cc1 (stereo unspecified),nt,i,i,i,i,i
C/C(=N\Nc1nc2ccccc2[nH]1)c1ccc(N2CCOCC2)cc1,i,i,3.9,i,i,i
CCc1ccc(-c2ccc(C(=O)O)cc2)nc1,i,i,i,7.8,i,i
Cc1ccc(-c2cc(C(=O)NN=Cc3ccc(F)cc3)[nH]n2)cc1C,nt,i,i,i,i,11
COc1cccc(C(=O)Nc2nnc(SCC(=O)NC3CC3)s2)c1,i,i,i,i,i,i
COc1cc(/C=N\NC(=O)OC(C)(C)C)ccc1OC(=O)c1ccco1,nt,i,i,i,i,i
C=CC[C@H]1c2ccccc2[C@H]2N3N=Cc4ccccc4[C@H]3[C@H](CCc3ccccc3)C(=O)N2N1C(=O)c1ccccc1,nt,i,i,i,i,i
CCCC1CCC2(CC1)CCC2OC(=S)Nc1cccc(Cl)c1 (stereo unspecified),nt,i,nt,nt,i,i
CCOc1ccc(CCN2C(=O)C(=O)N([C@@H](CC(C)C)CN3CCC[C@H]3CN3C(=O)C(=O)NC[C@@H]3Cc3ccccc3)C[C@@H]2Cc2ccc(O)cc2)cc1,nt,i,3.9,i,i,i
O=C1C2CCCN2C(c2ccccc2)N1c1cccc(Cl)c1 (stereo unspecified),i,i,i,i,i,i
Cc1ccc(/C=N/n2c(C)nc3ccccc3c2=O)o1,4.5,i,i,i,i,i
CCc1c(-c2ccccc2)nc2sc3c(c2c1N)CCCC3,i,i,i,i,i,i
O=C1C(=NO)CCCc2ccccc21,i,i,i,i,i,i
C=CCN1C(=O)[C@@H](CC(=O)NCCCOC)[C@]2(C(=O)OC)CCCCC=C12,nt,i,i,i,i,i
CC1CCCCC1NC(=O)c1cc2ccccc2o1 (stereo unspecified),i,i,i,i,i,11

# Screening results deposited in PubChem BioAssay by The Scripps Research Institute Molecular Screening Center.
